Fold change data for 121 compounds are collected here from PubChem BioAssay AID1239 (SRMLSC, 2008).

The campaign covered roughly 190,000 compounds. About 3,100 (1.6%) were called active. The sample as a whole holds a higher share of actives than the screen did. Unmarked numbers belong to inactive results. Rule as the data show it: active = fold change above about 3.3; inconclusive = no clear call, values can overlap the other calls; inactive = below that.

The nature of this test: NF-kB upregulation, human neuronal cells – cell-based, HTS, primary screen (AID 1239). As to conditions: NF-kB reporter expression, at 12.5 µM, active compounds read high.
In the case of `COC(=O)C(=Nc1ccccc1)/C(C(=O)C(=O)N(C)c1ccccc1)=C(\O)c1ccc(Cl)cc1`, the fold change is 0.95.
Turning to `CCCCCCCCC(=O)NCCOc1ccccc1`, the fold change is 1.12.
As for `Cc1nnc(SCCCCSc2nnc(C)c(=O)[nH]2)[nH]c1=O`, the fold change is 1.03.
For `Cc1ccc(-c2nn(-c3cccc(F)c3)cc2CNCCc2ccncc2)o1`, the fold change was 0.82.
Take `CC(C)CC(=O)N/C(N)=N/c1nc2ccccc2s1`: the fold change was 8.73 (active).
With `CCc1nnc(NC(=O)CCCSc2nc3ccccc3[nH]2)s1`, the fold change is 1.01.
Regarding `COc1ccc(C(=O)/C=C/Nc2ccccn2)cc1`, the fold change was 2.22.
Next, `COc1ccc(/C=N/NC(=O)c2cccc(C(F)(F)F)c2)cc1`: 0.86.
Next, `C=CCN(Cc1nc(-c2cc(OC)c3c(c2)OCO3)oc1C)C1CCS(=O)(=O)C1` (stereo unspecified): 1.14.
In the case of `COc1ccccc1NC(=S)N1CCN(C(c2ccccc2)c2ccccc2)CC1`, the fold change is 0.89.
Take `CN(c1ccccc1)c1ccc(/C=c2\s/c(=C(/C#N)C(=O)C(C)(C)C)n(Cc3ccco3)c2=O)cc1`: the fold change was 1.52.
In the case of `CCn1c(SCC(=O)N(C)C2CCS(=O)(=O)C2)nnc1-c1cccs1` (stereo unspecified), the fold change is 1.03.
As to `COc1ccc(N2CCN(C(=O)/C(C#N)=C/c3ccccc3)CC2)cc1`, the fold change was 0.72.
Turning to `CCOC(=O)c1c(N)nn(C(=O)c2ccccc2)c1-c1ccccc1`, the fold change was 1.07.
Next, `CSCCC(Nc1nc2ccccc2s1)C(=O)O` (stereo unspecified): 1.16; `CCCCOc1ccc(-c2nnc(-c3ccco3)o2)cc1`: 3.49 (active).
Take `CC(C)Cc1cc(C(=O)NCCc2ccccc2)no1`: the fold change is 3.27.
On to `NC(N)=N/N=C/c1ccc(Cl)c([N+](=O)[O-])c1`, for which the fold change was 1.03.
With `COc1ccc(-c2[nH]ncc2CN(C)Cc2cc(C)[nH]n2)c(F)c1`, the fold change is 0.97.
Take `c1ccc2c(NC3C4CC5CC(C4)CC3C5)nc(N3CCOCC3)nc2c1` (stereo unspecified): the fold change is 0.99.
On to `O=C(Nc1ccccc1)c1ccc2c(c1)OCO2`, for which the fold change was 3.31 (active).
Regarding `CNC(=O)CSc1nnnn1-c1ccc(C)cc1C`, the fold change is 1.23.
As to `COc1ccc(NS(=O)(=O)c2cc(NC(=O)C3CCCCC3)ccc2N2CCOCC2)cc1`, the fold change is 0.72.
As to `N/C(=N\OC(=O)Cc1ccccc1[N+](=O)[O-])c1ccc(Br)cc1`, the fold change is 1.12.
On to `CC(=O)Nc1ccc(NC(=O)C(C)n2c3ccccc3c3nc(=O)cc(C)n32)cc1` (stereo unspecified), for which the fold change is 1.25.
Turning to `O=C(Nc1ccc(Br)cn1)c1ccc([N+](=O)[O-])o1`, the fold change is 4.41 (active).
Regarding `O=C(c1cc(-c2ccccc2O)on1)N1CCCC1`, the fold change is 2.02.
For `CCn1c(SCc2ccc(C)cc2)nnc1-c1nn(-c2ccccc2)ccc1=O`, the fold change is 1.19.
Turning to `O=C(Nc1cccc(-c2nc3ncccc3o2)c1)c1ccco1`, the fold change is 0.74.
In the case of `O=C1CN(C(=O)CN2C(=O)NC3(CCCCC3)C2=O)c2ccccc2N1`, the fold change is 1.43.
On to `CCOC(=O)Cn1nnnc1C`, for which the fold change was 0.94.
Then `COc1ccc(-c2nc(-c3ccccc3)no2)c(OC)c1`, with 1.5.
Then `O=C(NCc1ccccc1)C1=C[C@@H](c2ccc(C(F)(F)F)cc2)C[C@@H](OCc2ccc(CO)cc2)O1`, with 0.94.
Then `COc1ccc(NC(=S)N2N=CCC2c2ccccc2)cc1` (stereo unspecified), with 3.93 (active); and `CC1CCCN(CC(O)COc2ccc3c(c2)OCO3)C1` (stereo unspecified), with 1.2; and `CCc1ccc(NC(=O)Cn2nc(C)c([N+](=O)[O-])c2C)cc1`, with 1.28.
With `O=C(Nc1cccnc1)c1ccc2c(c1)OCO2`, the fold change is 1.47.
On to `CC1CC(C)CN(S(=O)(=O)c2ccc(C(=O)NN3CCOCC3)cc2)C1` (stereo unspecified), for which the fold change is 1.27.
Regarding `CC(=O)c1ccc(N2CCN(CC(=O)Nc3ccccc3N3CCOCC3)CC2)cc1`, the fold change is 1.
Next, `CCOC(=O)c1sc2nc(SC)nc(-c3ccccc3)c2c1N`: 1.18; `CCCCCc1ccc(-c2ccc(C(=O)O)cc2)nc1`: 6.88 (active); `Cc1ccc2c(=O)oc(N(C)C)nc2c1`: 0.93.
`Cn1cc(-c2ccccc2)cc(C#N)c1=O`: the fold change was 1.11.
Regarding `Cc1cc(NC(=O)CSc2nc3ccccc3n2CC(C)C)no1`, the fold change is 1.74.
On to `CSc1ccc(CN(C)CC(=O)NCc2ccc(F)cc2)cc1`, for which the fold change was 1.02.
`CCOn1c(=O)c(=O)n(O)c2ccccc21`: the fold change was 1.15.
`Clc1ccc(Nc2nc(-c3cccs3)cs2)nc1`: the fold change was 12.4 (active).
With `O=C(c1ccccc1)N1CCN(C(=O)N2CCCCC2)CC1`, the fold change is 1.3.
`CC(=O)c1sc(N/N=C\c2ccc(C)cc2)nc1C`: the fold change was 2.4.
For the compound `CCCCCCOc1ccc(OC(=O)c2cccnc2)cc1`, the fold change was 5.55 (active).
For `O=C(Nc1ccc2nc3n(c(=O)c2c1)CCCCC3)c1ccccc1Cl`, the fold change was 1.29.
For the compound `O=C(CCc1nnc(CCCCc2ccccc2)o1)NC(c1cccnc1)C(F)(F)F` (stereo unspecified), the fold change was 0.86.
`COc1cc(SC)ccc1C(=O)Nc1nc(C)cs1`: the fold change is 0.52.
Then `O=C(CSc1cccc[n+]1[O-])c1ccc(Cl)cc1`, with 1.21; and `CC(C)N1CCC(=NNc2ccc([N+](=O)[O-])cc2S(=O)(=O)N2CCOCC2)CC1`, with 1.19; and `Cc1ccccc1Nc1nc(N)nc(CSc2ccccc2)n1`, with 5.08 (active).
Then `COc1cccc(/C(C)=N/Nc2ncc(Cl)cc2Cl)c1`, with 1.88; and `CCOC(=O)CSc1nc(C)cc2c1C(=O)OC2`, with 1.43; and `Cn1c(N)c(C(=O)COC(=O)/C=C/c2ccc(OC(F)F)cc2)c(=O)n(C)c1=O`, with 1.25.
Consider `CCc1ccc(-c2nn(-c3ccccc3)cc2CSC(=N)N)cc1`, for which the fold change is 6.66 (active).
Next, `CCSc1ccccc1C(=O)Nc1ccc2c(c1)OCO2`: 1.88.
Next, `CCN(CC(=O)Nc1ccc(Cl)c(S(=O)(=O)N(C)C)c1)Cc1nc2ccccc2c(=O)[nH]1`: 0.79; `c1ccc(Nc2nc(N3CCOCC3)c3ccccc3n2)cc1`: 0.6.
Then `O=C(O)c1ccc(NC(=O)c2cccs2)cc1`, with 1.13.
Regarding `CCCCCC(=O)Nc1ccc2oc(-c3ccncc3)nc2c1`, the fold change is 0.96.
Then `COc1ccc(N2CCN(C(=S)Nc3ccc(S(N)(=O)=O)cc3)CC2)cc1`, with 0.85.
`C/C(=N\NC(=O)c1ccccc1C)c1ccc(N2CCOCC2)cc1`: the fold change was 1.09.
As for `COc1ccccc1N(C)S(=O)(=O)c1ccc(Cl)c(C(=O)N2CCC(C(N)=O)CC2)c1`, the fold change is 1.12.
Consider `COc1ccc(C2=NOC(COC(=O)c3ccc4ccccc4n3)C2)cc1` (stereo unspecified), for which the fold change is 1.25.
Consider `CSc1nc2c(c(=O)[nH]1)C(c1cccc(Cl)c1Cl)CC(=O)N2` (stereo unspecified), for which the fold change is 1.18.
As to `CCCCSc1nnc(-c2ccc(C)cc2)o1`, the fold change is 3.57 (active).
Take `COC(=O)Cc1ccc(Oc2ncc(C(F)(F)F)cc2Cl)cc1`: the fold change was 1.13.
On to `O=C(N/N=C/C=C/c1ccco1)c1cccs1`, for which the fold change is 1.09.
As to `O=C(Nc1ccc2sc3ccccc3c(=O)c2c1)c1ccccc1Cl`, the fold change was 6.23 (active).
Regarding `CC(C)CC(=O)NC(=S)NCc1ccccc1`, the fold change is 1.01.
In the case of `CC(C)CNC(=O)c1cc(-c2ccc(Br)cc2)on1`, the fold change is 0.98.
For the compound `COc1ccccc1N1CCN(C(=O)c2cc(-c3ccc(Br)cc3)on2)CC1`, the fold change is 1.31.
`Cn1cc([N+](=O)[O-])c(C(=O)Nc2cnn(Cc3ccc(F)cc3)c2)n1`: the fold change was 0.64.
In the case of `COc1cccc(C(=O)Nc2ccc(N3CCCC3)cc2)c1`, the fold change was 3.3 (active).
Then `O=c1[nH]n2c(-c3ccccc3)nc(O)c2c2ccccc12`, with 1.02; and `Cc1cc(C(C)(C)C)cc(C)c1N`, with 1.01.
As for `CCn1nnnc1SCC(=O)c1ccc(C)cc1C`, the fold change was 3.65 (active).
On to `Cc1nn(-c2ccccc2)c2c1C(c1cccc([N+](=O)[O-])c1)N(c1ccccc1)C(=O)N2` (stereo unspecified), for which the fold change is 1.17.
As for `CCC(CC)NC(=O)CSc1nnc(-c2c[nH]c3ccccc23)o1`, the fold change was 1.09.
For the compound `CC(=O)Nc1ccn(Cc2c(F)cccc2Cl)n1`, the fold change is 1.2.
Consider `O=C(O)C1C2CC2CN1C(=O)c1ccc(Cl)cc1Cl` (stereo unspecified), for which the fold change is 0.99.
Regarding `CC(=O)Cc1nsc(NC(=O)c2csc3c2CCCC3)n1`, the fold change is 1.73.
For the compound `CCOC(=O)CSc1ccccn1`, the fold change is 0.99.
For `CC(C)c1ccc(C(=O)NCCCc2ccccc2)cc1`, the fold change was 4 (active).
Then `COc1ccc(C2CC(c3cccs3)=NN2c2ccccc2)cc1` (stereo unspecified), with 1.15; and `O=c1cc(CSc2ccc(Cl)cc2)nc(N2CCOCC2)[nH]1`, with 1.5.
With `O=C(NCc1cccnc1)c1nc(-c2cccs2)no1`, the fold change was 1.23.
Regarding `Cc1c(NC(=O)CSc2cccc3cccnc23)c(=O)n(-c2ccccc2)n1C`, the fold change is 7.73 (active).
For the compound `COc1cccc(/C=C/C(=O)Nc2ccc3c(c2)OCCO3)c1`, the fold change is 6.74 (active).
For the compound `O=C(Nc1nc2ccccc2s1)c1ccc2c(c1)OCO2`, the fold change is 7.05 (active).
`C/C(=N\Nc1nc(Nc2ccccc2)nc(N2CCOCC2)n1)c1cccs1`: the fold change was 0.45.
Turning to `O=C(OCC#CCSc1nnc(-c2ccncc2)o1)c1sc2ccccc2c1Cl`, the fold change was 1.38.
As to `O=C(CCc1ccccc1)Nc1ccc(NC(=O)C2CCCCC2)nc1`, the fold change is 1.04.
For the compound `CCc1ccc2oc(-c3ccc(N)cc3)nc2c1`, the fold change was 5.55 (active).
Take `Cn1cc(Cl)c(C(=O)NNC(=S)Nc2cccc(Cl)c2)n1`: the fold change was 1.46.
For `Cn1nnc2cc(C(=O)NCCC3=CCCCC3)ccc21`, the fold change is 3.75 (active).
As to `Cc1ccc(-c2csc(NC(=O)c3cccs3)n2)cc1`, the fold change is 1.97.
Then `COc1ccc(C2=NOC3(CC(=O)N(c4ccc(C)cc4)C3=O)C2)cc1` (stereo unspecified), with 0.77; and `CCOC1CS(=O)(=O)CC1OCC` (stereo unspecified), with 5.97 (active); and `COc1ccc(OC)c(C(=O)c2ccc(C(=O)N3CCN(Cc4csc(C)n4)CC3)cc2)c1`, with 1.07.
On to `N/C(=N\OC(=O)c1ccc2c(c1)OCO2)c1ccc(Br)cc1`, for which the fold change was 3.37 (active).
With `O=C(NCc1cccnc1)c1cccc(-c2cc3ccccc3oc2=O)c1`, the fold change is 0.93.
With `c1ccc(C2=Nc3cccc4cccc(c34)N2)cc1`, the fold change is 1.21.
Take `CN(C)C(CNC(=O)c1cccc(C#N)c1)c1ccco1` (stereo unspecified): the fold change is 1.15.
`CCOC(=O)N1CCN(Cc2nc3c(c(=O)n(C)c(=O)n3C)n2Cc2ccccc2)CC1`: the fold change was 1.26.
As to `Cn1cnnc1Sc1ccc(CN2CCN(C3CCCC3)C(CCO)C2)o1` (stereo unspecified), the fold change is 1.08.
As for `COc1ccc(S(=O)(=O)N2CCOCC2)cc1NC(=O)CSc1ncnc2ccccc12`, the fold change is 1.56.
Regarding `COCCCNC(=S)NCCNc1nc2cc(C)c(C)cc2cc1C#N`, the fold change is 0.77.
Then `Cc1ccc(N2CCN(C3=NC(=O)/C(=C\c4cccs4)S3)CC2)cc1`, with 1.27; and `COc1cc(-c2nc(-c3ccncc3)no2)cc(OC)c1OC`, with 0.54.
For the compound `O=C(Nc1ccc(-c2nnc(-c3ccccc3)o2)cc1)C1CCCO1` (stereo unspecified), the fold change was 4.06 (active).
In the case of `COc1cccc(C(=O)Nc2cc3c(cc2Br)OCCCO3)c1`, the fold change is 3.38 (active).
Turning to `O=C(O)CSCC(=O)Nc1ccc(C(F)(F)F)cc1`, the fold change is 1.18.
Then `COc1ccc(C(=O)NC2CCN(C(=S)NCCc3ccccc3)CC2)cc1`, with 0.91.
Take `Cc1cccc(C(=O)N2CCCN(C(=O)c3cccc(C)c3)CC2)c1`: the fold change was 1.1.
With `CN1CCN(/N=C2/C(=O)Nc3ccc([N+](=O)[O-])cc32)CC1`, the fold change is 1.3.
